{
  "source": "PubChem BioAssay (Tox21)",
  "note": "Inconclusive results are not listed. Where a call stands in place of a potency, no number is given. Calls of active or inactive are those of the source. Calls follow the shape of the dose curve; as a rule, active = well fitted curve in the direction sought with a large enough effect in the repeat runs; inconclusive = weak or mixed curves; inactive = no such curve, though single readings can be large; an effect the other way counts as inactive or inconclusive.",
  "data": [
    {"test": "qHTS RealTime-Glo MT Cell Viability Assay in HEK293 cells - 8 hour (AID 1224887); also: nearly all actives have a fitted effect of over 50% in size; also: potency is read from the fitted curve at half-maximal effect", "settings": "RealTime-Glo luminescence; series mostly up to 76.8 µM", "how_it_was_run": "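HEK293 + NanoLuc + prosubstrate, 600 cells/well; 5 h, 37 C/5% CO2; compound 23 nL in DMSO by pintool; 37 C; luminescence read at 0, 8, 16, 24, 32 and 40 h time points.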", "values": [
      {"compound": "O=C1c2ccccc2C(=O)C1c1nc2ccccc2c(Br)c1O", "Potency": "inactive"},
      {"compound": "OC[C@H]1O[C@@H](n2cnc3c(=S)nc[nH]c32)[C@H](O)[C@@H]1O", "Potency": "inactive"},
      {"compound": "CC(C)=CCC/C(C)=C/CC/C(C)=C/C(=O)OCC(=O)[C@@]1(O)CC[C@H]2[C@@H]3CCC4=CC(=O)C=C[C@]4(C)[C@H]3[C@@H](O)C[C@@]21C", "Potency": "6.01 µM (active)"},
      {"compound": "Nc1nc2ccc([N+](=O)[O-])cc2s1", "Potency": "inactive"},
      {"compound": "CC(=O)NC1(c2cccc(F)c2)CCN(CC[C@@]2(c3ccc(Cl)c(Cl)c3)CN(c3ccccc3)C(=O)CO2)CC1", "Potency": "31 µM (active)"},
      {"compound": "Nc1cccc2c1CN(C1CCC(=O)NC1=O)C2=O", "note": "(centres undefined)", "Potency": "inactive"},
      {"compound": "COc1cc(Nc2c(C#N)cnc3cc(OCCCN4CCN(C)CC4)c(OC)cc23)c(Cl)cc1Cl", "Potency": "23.9 µM (active)"},
      {"compound": "CN1CCCN=C1COC(=O)C(O)(c1ccccc1)C1CCCCC1", "note": "(centres undefined)", "Potency": "inactive"},
      {"compound": "Cc1ccccc1S", "Potency": "inactive"},
      {"compound": "CCCCCCCCCCC(=O)O", "Potency": "inactive"},
      {"compound": "CN1CCCC(n2nc(Cc3ccc(Cl)cc3)c3ccccc3c2=O)CC1", "note": "(centres undefined)", "Potency": "7.56 µM (active)"},
      {"compound": "CCCC(=O)C(=O)O", "Potency": "inactive"},
      {"compound": "CCCCOc1ccc(OCCCN2CCOCC2)cc1", "Potency": "inactive"},
      {"compound": "CCCCN1CCCC1C(=O)Nc1c(C)cc(C)cc1C", "note": "(centres undefined)", "Potency": "inactive"},
      {"compound": "CCOC(=O)c1ccc(O)c(O)c1", "Potency": "inactive"},
      {"compound": "O=C1C(=O)c2ccccc2C(O)=C1C1CCC(c2ccc(Cl)cc2)CC1", "note": "(centres undefined)", "Potency": "inactive"},
      {"compound": "CCC(C)(C)OC", "Potency": "inactive"},
      {"compound": "O=C1c2ccccc2C(=O)C1(O)O", "Potency": "inactive"},
      {"compound": "CC(CCC(=O)O)C(=O)O", "note": "(centres undefined)", "Potency": "inactive"},
      {"compound": "Nc1nnc(-c2ccc([N+](=O)[O-])o2)o1", "Potency": "inactive"},
      {"compound": "O=C=Nc1cccc(C(F)(F)F)c1", "Potency": "inactive"},
      {"compound": "OCCOCC#CCOCCO", "Potency": "inactive"},
      {"compound": "COC(=O)c1nc(Cl)c(Cl)nc1N", "Potency": "6.74 µM (active)"},
      {"compound": "COc1ccc(OC(=O)N(CC(=O)O)Cc2ccc(OCCc3nc(-c4ccccc4)oc3C)cc2)cc1", "Potency": "inactive"},
      {"compound": "c1ccc2c(c1)CCc1ccccc1N2", "Potency": "inactive"},
      {"compound": "CC(CN(C)C)C(C)(O)Cc1ccc(Cl)cc1", "note": "(centres undefined)", "Potency": "inactive"},
      {"compound": "CCOC(C)=O", "Potency": "inactive"},
      {"compound": "CCOC(=O)OC(C)OC(=O)[C@@H]1N2C(=O)[C@@H](NC(=O)[C@H](N)c3ccccc3)[C@H]2SC1(C)C", "note": "(some centres undefined)", "Potency": "inactive"},
      {"compound": "CN1C(=O)N(c2ccccc2Br)Cc2cnc(Nc3ccc4c(c3)OCC(CO)O4)nc21", "note": "(centres undefined)", "Potency": "17.4 µM (active)"},
      {"compound": "Cc1ccc(OC(=O)c2ccccc2O)cc1", "Potency": "inactive"}
    ]},
    {"test": "A CellTox Green Cytotoxicity Assay to monitor cytotoxicity in HEK293 cells - 16 hour (AID 1224888); also: nearly all actives have a fitted effect of over 35% in size; also: potency is read from the fitted curve at half-maximal effect", "settings": "CellTox Green fluorescence; series mostly up to 76.8 µM", "how_it_was_run": "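Tox21 screen in HEK293: membrane-impermeant cyanine dye fluoresces on binding dead-cell DNA; compound pinned 5 h post-seeding, plates held at 37 C, signal read repeatedly through 40 h.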", "values": [
      {"compound": "O=C1c2ccccc2C(=O)C1c1nc2ccccc2c(Br)c1O", "Potency": "inactive"},
      {"compound": "OC[C@H]1O[C@@H](n2cnc3c(=S)nc[nH]c32)[C@H](O)[C@@H]1O", "Potency": "inactive"},
      {"compound": "CC(=O)NC1(c2cccc(F)c2)CCN(CC[C@@]2(c3ccc(Cl)c(Cl)c3)CN(c3ccccc3)C(=O)CO2)CC1", "Potency": "inactive"},
      {"compound": "Nc1cccc2c1CN(C1CCC(=O)NC1=O)C2=O", "note": "(centres undefined)", "Potency": "inactive"},
      {"compound": "COc1cc(Nc2c(C#N)cnc3cc(OCCCN4CCN(C)CC4)c(OC)cc23)c(Cl)cc1Cl", "Potency": "inactive"},
      {"compound": "CN1CCCN=C1COC(=O)C(O)(c1ccccc1)C1CCCCC1", "note": "(centres undefined)", "Potency": "inactive"},
      {"compound": "CCCCCCCCCCC(=O)O", "Potency": "inactive"},
      {"compound": "CN1CCCC(n2nc(Cc3ccc(Cl)cc3)c3ccccc3c2=O)CC1", "note": "(centres undefined)", "Potency": "inactive"},
      {"compound": "CC(=O)Nc1ccc(C)cc1C", "Potency": "inactive"},
      {"compound": "CN1C(C(=O)Nc2ccccn2)=C(O)c2sccc2S1(=O)=O", "Potency": "inactive"},
      {"compound": "CCCC(=O)C(=O)O", "Potency": "inactive"},
      {"compound": "CC(=O)Oc1ccc([N+](=O)[O-])cc1CCl", "Potency": "inactive"},
      {"compound": "O=c1cc(-c2ccccc2)oc2cc(O)cc(O)c12", "Potency": "inactive"},
      {"compound": "CCOC(=O)c1ccc(O)c(O)c1", "Potency": "inactive"},
      {"compound": "CC1=Nc2ccc3ccccc3c2C1(C)C", "Potency": "inactive"},
      {"compound": "O=C1C(=O)c2ccccc2C(O)=C1C1CCC(c2ccc(Cl)cc2)CC1", "note": "(centres undefined)", "Potency": "inactive"},
      {"compound": "CCC(C)(C)OC", "Potency": "inactive"},
      {"compound": "O=C1c2ccccc2C(=O)C1(O)O", "Potency": "inactive"},
      {"compound": "c1ccc(C[n+]2cccc3ccccc32)cc1", "Potency": "inactive"},
      {"compound": "CC(CCC(=O)O)C(=O)O", "note": "(centres undefined)", "Potency": "inactive"},
      {"compound": "Nc1nnc(-c2ccc([N+](=O)[O-])o2)o1", "Potency": "inactive"},
      {"compound": "OCCOCC#CCOCCO", "Potency": "inactive"},
      {"compound": "COc1ccc(OC(=O)N(CC(=O)O)Cc2ccc(OCCc3nc(-c4ccccc4)oc3C)cc2)cc1", "Potency": "inactive"},
      {"compound": "c1ccc2c(c1)CCc1ccccc1N2", "Potency": "inactive"},
      {"compound": "O=C(OCC(O)CO)c1ccccc1Nc1ccnc2cc(Cl)ccc12", "note": "(centres undefined)", "Potency": "inactive"},
      {"compound": "CC(CN(C)C)C(C)(O)Cc1ccc(Cl)cc1", "note": "(centres undefined)", "Potency": "inactive"},
      {"compound": "COc1cc(C(=O)NC2CCN(C)CC2)ccc1Nc1ncc2c(n1)N(C1CCCC1)CC(F)(F)C(=O)N2C", "Potency": "17.9 µM (active)"},
      {"compound": "CS(=O)(=O)c1ccc(-c2cn3ccccc3n2)cc1", "Potency": "inactive"},
      {"compound": "CN1C(=O)N(c2ccccc2Br)Cc2cnc(Nc3ccc4c(c3)OCC(CO)O4)nc21", "note": "(centres undefined)", "Potency": "inactive"},
      {"compound": "Cc1ccc(OC(=O)c2ccccc2O)cc1", "Potency": "inactive"}
    ]},
    {"test": "qHTS RealTime-Glo MT Cell Viability Assay in HepG2 cells - 0 hour (AID 1224889); also: nearly all actives have a fitted effect of over 50% in size", "settings": "RealTime-Glo luminescence; series mostly up to 76.8 µM", "how_it_was_run": "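HepG2 suspension premixed with RealTime-Glo reagents is plated at 600 cells per well and left 5 h at 37 C/5% CO2. Compounds in DMSO then go in, and bioluminescence reflecting viable cell number is recorded over 40 h.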", "values": [
      {"compound": "O=C1c2ccccc2C(=O)C1c1nc2ccccc2c(Br)c1O", "Potency": "inactive"},
      {"compound": "CC(C)=CCC/C(C)=C/CC/C(C)=C/C(=O)OCC(=O)[C@@]1(O)CC[C@H]2[C@@H]3CCC4=CC(=O)C=C[C@]4(C)[C@H]3[C@@H](O)C[C@@]21C", "Potency": "inactive"},
      {"compound": "Nc1nc2ccc([N+](=O)[O-])cc2s1", "Potency": "inactive"},
      {"compound": "CC(=O)NC1(c2cccc(F)c2)CCN(CC[C@@]2(c3ccc(Cl)c(Cl)c3)CN(c3ccccc3)C(=O)CO2)CC1", "Potency": "inactive"},
      {"compound": "Nc1cccc2c1CN(C1CCC(=O)NC1=O)C2=O", "note": "(centres undefined)", "Potency": "inactive"},
      {"compound": "CN1CCCN=C1COC(=O)C(O)(c1ccccc1)C1CCCCC1", "note": "(centres undefined)", "Potency": "inactive"},
      {"compound": "Cc1ccccc1S", "Potency": "inactive"},
      {"compound": "CN1CCCC(n2nc(Cc3ccc(Cl)cc3)c3ccccc3c2=O)CC1", "note": "(centres undefined)", "Potency": "inactive"},
      {"compound": "CCCC(=O)C(=O)O", "Potency": "inactive"},
      {"compound": "CCCCOc1ccc(OCCCN2CCOCC2)cc1", "Potency": "inactive"},
      {"compound": "CCCCN1CCCC1C(=O)Nc1c(C)cc(C)cc1C", "note": "(centres undefined)", "Potency": "inactive"},
      {"compound": "CCOC(=O)c1ccc(O)c(O)c1", "Potency": "inactive"},
      {"compound": "CC1=Nc2ccc3ccccc3c2C1(C)C", "Potency": "inactive"},
      {"compound": "CCC(C)(C)OC", "Potency": "inactive"},
      {"compound": "c1ccc(C[n+]2cccc3ccccc32)cc1", "Potency": "inactive"},
      {"compound": "Nc1nnc(-c2ccc([N+](=O)[O-])o2)o1", "Potency": "inactive"},
      {"compound": "OCCOCC#CCOCCO", "Potency": "inactive"},
      {"compound": "COc1ccc(OC(=O)N(CC(=O)O)Cc2ccc(OCCc3nc(-c4ccccc4)oc3C)cc2)cc1", "Potency": "inactive"},
      {"compound": "c1ccc2c(c1)CCc1ccccc1N2", "Potency": "inactive"},
      {"compound": "CC(CN(C)C)C(C)(O)Cc1ccc(Cl)cc1", "note": "(centres undefined)", "Potency": "inactive"},
      {"compound": "COc1cc(C(=O)NC2CCN(C)CC2)ccc1Nc1ncc2c(n1)N(C1CCCC1)CC(F)(F)C(=O)N2C", "Potency": "inactive"},
      {"compound": "CS(=O)(=O)c1ccc(-c2cn3ccccc3n2)cc1", "Potency": "inactive"},
      {"compound": "CCOC(=O)OC(C)OC(=O)[C@@H]1N2C(=O)[C@@H](NC(=O)[C@H](N)c3ccccc3)[C@H]2SC1(C)C", "note": "(some centres undefined)", "Potency": "inactive"},
      {"compound": "Cc1ccc(OC(=O)c2ccccc2O)cc1", "Potency": "inactive"}
    ]}
  ]
}
